HT1080-NT tox: kills 2HG-producing HT-1080-NT fibrosarcoma cells | Potency, µM (doses to about 46.1 µM), for the others: at the top dose activity, negative = less viability, most hits filed as cytotoxic | 1.6% of 360,000 active | AID 686970 | HT-1080-NT fibrosarcoma viability, CellTiter-Glo ATP luminescence, 48 h;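 note: NT is the 2HG producing partner of a matched IDH1 knockdown line; 0% = DMSO-treated cells and -100% = media-only wells without cells; nearly all actives have a fitted effect of over 55% in size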
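750 cells/well, RPMI + 5% FBS; 2 h settle, compound pin-transfer, 48 h at 37 degrees C. CellTiter-Glo 10 min RT, luminescence. Normalized to DMSO and media-only wells.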
ATXN viability: cell viability loss in ATXN counter-screen; S2 cells (HEK-293 line with an ATXN2-luciferase reporter) viability, CellTiter-Fluor protease fluorescence, 24 h; Potency, µM (series often up to 56.7 µM), actives largely listed as cytotoxic; 0.49% of 400,000 active; note: nearly all actives have a fitted effect of over 40% in size
KB-3-1 cytotox: kills parental KB-3-1 adenocarcinoma cells. AID 1347075. Potency, µM (titrated, usually from 46.1 µM), hits mostly cytotoxic. 1.4% of 400,000 active. KB-3-1 viability, CellTiter-Glo ATP luminescence, 72 h; note: % is set by controls: 0 for no effect and ±100 for the full control effect; nearly all actives have a fitted effect of over 60% in size
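Viability of parental KB-3-1 cells, measured by CellTiter-Glo luminescence, followed a 72 h incubation at 37 °C with pinned compounds in phenol-red-free DMEM containing 10% FBS.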
KB-V1 cytotox: KB-V1 MDR subline cytotoxicity; AID 1347076; 3.4% of 400,000 active; Potency, µM (titrated, usually from 46.1 µM), usual class: cytotoxic; KB-V1 MDR cells viability, CellTiter-Glo, 72 h; note: % is set by controls: 0 for no effect and ±100 for the full control effect; nearly all actives have a fitted effect of over 60% in size
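Cells of the MDR subline KB-V1 are plated, dosed with compound at multiple concentrations, and incubated 72 h at 37 degrees C; CellTiter-Glo is then added and luminescence read after 10 min.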
ATXN2 expr inh: ATXN2 expression inhibition; HEK-293 ATXN2-luciferase reporter, luminescence, 24 h; Potency, µM (highest dose often 57 µM), for the others: at the top dose activity change, negative = inhibition, actives largely listed as inhibitors; 0.72% of 360,000 active; AID 1745845; note: % is set by controls: 0 for no effect and ±100 for the full control effect; nearly all actives have a fitted effect of over 55% in size
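ATXN2-luciferase reporter cells (luciferase flanked by upstream and downstream ATXN2 gene portions) were treated 24 h at 37 °C with compounds at up to 57 uM. SteadyGlo luminescence gave expression; GF-AFC fluorescence gave viability.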
HT1080 IDH1KD tx: kills HT-1080 cells with IDH1 knockdown. 2% of 360,000 active. HT-1080 IDH1 knockdown viability, ATP luminescence, 48 h. Potency, µM (titrated, usually from 46.1 µM), inactives show at the highest dose activity, negative = toxicity, most hits filed as cytotoxic;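 note: 0% = DMSO wells and -100% = cell-free medium wells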
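% activity derives from luminescence (CellTiter-Glo), normalised to DMSO and no-cell wells. HT-1080-IDH1KD cells, 750/well, had 48 h compound exposure at 37 °C.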
* marks the source's active call; other numbers are inactive results; i = inactive; ? = inconclusive; . = not tested or not shown. Sampled rows, rich in hits. Any-hit rate of the full collection: about 6.2%. Calls come from the whole dose curve; as a rule, active = well fitted curve in the direction sought with a large enough effect; inconclusive = small, poorly fitted or top-dose-only effect, or another doubt; inactive = no such curve, though single readings can be large; an effect the other way counts as inactive or inconclusive. Potency is the fitted concentration of half-maximal effect.

SMILES | HT1080-NT tox | ATXN viability | KB-3-1 cytotox | KB-V1 cytotox | ATXN2 expr inh | HT1080 IDH1KD tx
CCN1C(=O)c2cccc3c(S(=O)(=O)Nc4ccccc4)ccc1c23 | -5% | i | ? | 12µM* | 75% | -18%
CC#CCOC(=O)c1c(C)nc2sc3c(c2c1N)CCC(O)C3 (centres undefined) | 23µM* | i | ? | 12µM* | 3% | ?
COc1ccccc1NC(=O)c1cccc(S(=O)(=O)N2CCN(Cc3ccccc3)CC2)c1 | -2% | i | i | i | -7% | -1%
Cc1ccc(S(=O)(=O)Nc2cccc3ncccc23)s1 | ? | ? | 5.8µM* | ? | ? | ?
CC(C)[C@H](NC(=O)c1ccccc1)C(=O)OCC(=O)c1ccc(S(=O)(=O)N2CCCCC2)cc1 | 2% | i | i | 21µM* | 3% | 0%
COc1ccc(S(=O)(=O)N2CCCCCC2)cc1N(C)S(=O)(=O)c1ccc(C)cc1 | 0% | i | i | 2.6µM* | -10% | -3%
COc1cc(N=c2c([N+](=O)[O-])nn(-c3ccc4c(c3)OCCO4)n2O)cc(OC)c1 | -19% | i | ? | 6.5µM* | -8% | ?
S=C(NCc1ccccc1)NC1CCCCC1 | -2% | i | i | i | -19% | 1%
CCC1CN(CCNC(=O)c2cc(C(C)C)nn2C)Cc2cc(OC)ccc2O1 (centres undefined) | . | i | . | . | . | .
Cc1ccc(-n2c(=O)c3c(cnn3C)n(Cc3ccccc3F)c2=O)cc1 | . | i | i | i | 5% | .
Cc1cccc(C)c1Nc1c(-c2ccccn2)nc2ccccn12 | ? | 10µM* | i | ? | . | ?
Cc1cccc(OCCCCn2c(C3CC(=O)N(c4ccccc4Cl)C3)nc3ccccc32)c1 (centres undefined) | . | i | ? | i | -18% | .
O=C(OCCOc1ccc(Cl)cc1)c1cc(S(=O)(=O)N2CCCCC2)ccc1N1CCOCC1 | -19% | ? | ? | ? | . | ?
COc1ccc(/C=N/OCC(=O)NC(c2ccccc2)c2ccccc2)c(OC)c1 | -1% | i | i | 23µM* | -10% | -8%
CC(C)C[C@@H](CN1CCC[C@@H]1CN1C(=O)C(=O)NC[C@@H]1Cc1ccccc1)N1C[C@H](Cc2ccccc2)N(CC2CCCCCC2)C(=O)C1=O | 5% | ? | ? | i | 8% | 9%
Cc1nnc2sc(-c3csc4c3CCCC4)nn12 | 3% | i | 8.2µM* | 7.3µM* | 3% | -3%
COc1ccc(Cl)cc1NC(=O)CSC1=Nc2ccccc2C2=NC(CC(=O)NC3CCCCC3)C(=O)N12 (centres undefined) | . | i | i | i | -5% | .
CN1CCCN(C(=O)c2cccc(-c3ccc(C=C4C(=O)Nc5ccc(Cl)cc54)o3)c2)CC1 | . | . | . | . | 7.7µM* | .
Cc1ccsc1C1Cc2c(C(=O)NCc3cccnc3)c(=O)cc(C)n2-c2ccccc2S1 (centres undefined) | . | i | . | . | . | .
COc1ccc(C(=O)CSc2nnc(CCc3ccccc3)n2-c2ccccc2)cc1 | 15% | i | i | 9.2µM* | ? | 3%
NS(=O)(=O)c1ccc(NC2=CC(=O)C(=O)c3ccccc32)cc1 | ? | i | ? | i | ? | ?
CCOc1ccccc1CNC(=O)c1cccn1-c1nnc(N2CCCCC2)s1 | . | . | i | ? | . | .
COc1cccc(-c2nnc(SCC(=O)N(C(C)C)C(C)C)o2)c1 | 0% | i | i | 18µM* | 30% | -1%
CC(=O)N1CCN(S(=O)(=O)c2cccc(C(=O)OCC(=O)N3CC(=O)Nc4ccccc43)c2)CC1 | -1% | i | i | i | -7% | -3%
Cc1ccc(-c2nn3c(=O)cc(CN4CCN(C(=O)/C=C/c5ccccc5)CC4)nc3s2)cc1 | . | i | i | i | 6% | .

From PubChem
